TCR activator: Activators of T cell receptors: qHTS campaign; Potency, µM (top dose mostly 9.22 µM), for the others: top-dose activation of IL-2 secretion, actives largely listed as activators; 330,000 tested, under 10 active; primary human leukocytes, anti-CD3, IL-2 HTRF, 48 h; further: % of control where 0% means no effect
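Using a-CD3 beads without co-stimulation, primary human leukocytes were exposed to compounds for 48 hr. An HTRF IL-2 kit measured the cytokine, with europium-to-d2 energy transfer producing emission at 665nm upon 320nm excitation.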
Mito fusion act: qHTS Assay for Small Molecule Inhibitors of Mitochondrial Division or Activators of Mitochondrial Fusion; Potency, µM (top dose mostly 46.1 µM), for inactives: at the highest dose growth rescue (activation), hits mostly activators; 320,000 tested, 0.23% active; AID 485298, 2010; S. cerevisiae fusion-defective mutant growth rescue, CellTiterGlo 48 h; further: potency means the concentration at half of the fitted maximal effect; % of control where 0% means no effect; nearly all actives have a fitted effect of over 45% in size
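Compounds are tested for their ability to restore growth of mitochondrial fusion-defective yeast strains at non-permissive 37C in YPEG medium over 48 hours. Viability is quantified by luciferase luminescence.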
IL-2 act: qHTS of IL-2 Activators. IL-2 activation reporter assay, cell-based qHTS; stimulated with anti-CD3/CD4/CD28 beads; in transgenic mouse T cells. activation, % (series mostly up to about 46 µM). 360,000 tested, 0.065% active; in the data active means activation above about 50%; inconclusive means mostly about 30% to 49%; further: 0% is about no effect
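Using fluorescent plate cytometry, EGFP and DsRed are detected in transgenic mouse T cells stimulated 18 h at 37 degrees C with antibody-coated beads after 60 min compound pretreatment.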
p53 reactivator: qHTS assay for re-activators of p53 using a Luc reporter | Potency, µM (top dose mostly 92.2 µM), for the others: at the highest dose activity change, positive = activation, usual class: activators | AID 504706, 2011 | H1299 p53-A138V BP100-luciferase reporter, luminescence, 24 h | 320,000 tested, 0.063% active; further: potency means the concentration at half of the fitted maximal effect; % of control where 0% means no effect; nearly all actives have a fitted effect of over 45% in size
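H1299 (p53-null), stable ts p53-A138V + BP100-Luc; 1000 cells/well, Opti-MEM/10% FBS; cpd 4 pt, 1:5; 24 h, 37 deg C, 5% CO2; detection reagent 10 min RT; luminescence.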
BRCA1 expr act: qHTS Assay to Identify Small Molecule Activators of BRCA1 Expression; MCF7-BRCA1-FFLuc reporter, luminescence, 48 h; response scale: scaled: vehicle 0%, 10 µM genistein 100%; Potency, µM (titrated, usually from 46.1 µM), inactives show at the highest dose activation, actives largely listed as activators; 380,000 tested, 1.1% active; AID 624202, 2012; further: potency means the concentration at half of the fitted maximal effect; nearly all actives have a fitted effect of over 80% in size
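Quantitative HTS in MCF7 cells stably reporting BRCA1 expression via firefly luciferase. Compound treatment lasts 48 h at 37 °C in phenol-red free MEM. Activation is expressed relative to genistein at 10 microM and DMSO.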
* marks the source's active call; other numbers are inactive results; ? = inconclusive; . = no result shown; ! = not confirmed by another sample; [ ] = dose if it differs, or a comment. An excerpt weighted towards active compounds, which were near 1.3% of everything screened. Unless noted, the call rests on the fitted dose curve; in most records, active means well fitted curve in the direction sought with a large enough effect; inconclusive means small, poorly fitted or top-dose-only effect, or another doubt; inactive means no such curve, though single readings can be large; an effect the other way counts as inactive or inconclusive.

SMILES	TCR activator	Mito fusion act	IL-2 act	p53 reactivator	BRCA1 expr act
CCSc1nnc2c(n1)OC(CC)N(C(C)=O)c1ccccc1-2 (stereo not given)	.	.	.	.	14%
CCCCOc1ccc(C(N)=O)cc1	.	.	.	.	0%
Cn1cccc1/C=C1\SC(=O)N(c2ccccc2)C1=O	7%[46.1 µM]	4%	250*	?	?
CC(=O)n1nc(-c2ccc(C)cc2)nc1NCc1ccco1	-4%	2%	0	14%	5µM*
COc1ccccc1C(C(=O)NC1CCCC1)N(C(=O)c1csnn1)C1CC1 (stereo not given)	1%	3.2µM*	1	-4%	-8%
COc1cccc2c(=O)c(C(=O)NCCc3ccccc3)c[nH]c12	0%	.	0	.	10µM*
CC(C)(C)c1cccc(S(=O)(=O)N2CCN(c3nc(-c4cccs4)nc4ccccc34)CC2)c1	.	.	.	.	0%
Cc1ccc2c(NC(=O)c3ccc(Br)o3)cccc2n1	-3%	2%	-1	3%	4%
CON(C)C(=O)/C=C/c1ccc([B-](F)(F)F)cc1	15%	.	0	.	14µM*
Cc1ccc(NC(=O)c2ccccn2)c(Br)c1	-2%	0%	0	?	3.5µM*
C=C1C=C(C(F)F)n2ncc(C(=O)N3CCN(c4ccccc4)CC3)c2N1	.	.	.	.	0%
Cc1cc(-c2ccccc2)n(-c2ccccc2)n1	5%	-10%	-2	?	8.9µM*
O=C(/C=C/c1ccccc1)Nc1cccnc1Cl	-21%	-2%	2	24%	10µM*
COc1ccc(OCc2nc(N)nc(Nc3ccc(C)cc3)n2)cc1	-2%	4%	0	15%	16µM*
Cc1ccsc1C(=O)NCCc1c[nH]c2ccccc12	3%	1%	-1	?	13µM*
Cc1cccc(C(=O)O/N=C(\N)c2ccc(Cl)cc2)c1	-5%	5%	0	?	-28%
C/C(=N\NC(=S)NC1CCCCC1)c1ccc(O)cc1	-3%	0%	-1	9%	-40%
CN(C)c1ccc(/C=C/c2c(Br)cnc3ccccc23)cc1	.	.	.	.	0%
CCc1noc(C)c1C(=O)NCCc1ccccc1	5%	4%	1	?	10µM*
Nc1nc(-c2cccs2)cs1	3%	3%	0	9%	77%
Cc1ccc(C)c2c1NC(C(=O)O)C1CC=CC21 (stereo not given)	.	.	.	.	0%
CN(C)c1ccc(/C=C/c2ccnc3c(O)cccc23)cc1	.	.	.	.	-71%
O=C(NCc1ccccc1Cl)c1ccc(-n2cnc3cccnc32)cc1	.	.	.	.	24%
O=[N+]([O-])c1cc(Cl)c2cccnc2c1O	5%	?	0	18%	-89%
CC(=O)N1CCN(C(=O)c2ccc(-c3cccc(C(F)(F)F)c3)o2)CC1	8%	0%	-4	-4%	-7%
SMILES	TCR activator	Mito fusion act	IL-2 act	p53 reactivator	BRCA1 expr act
CCc1nnc(NC(=O)c2ccc(NC(=O)C(C)C)cc2)s1	3%	-5%	0	5%	11µM*
CCOC(=O)Cc1ccc(NS(=O)(=O)c2ccc(SC)cc2)cc1	6%	13%	0	-10%	-38%
C/C(=N/NC(=O)c1ccoc1C)c1ccc(NC(=O)C2CCCC2)cc1	5%[46.1 µM]	?	-1	?	5.6µM*
Cn1ccc(C(=O)Nc2ccc(Br)cc2Br)n1	-3%[46.1 µM]	13%	0	?	2.2µM*
CC1=Cc2ccccc2C(C#N)N1C(=O)c1ccccc1 (stereo not given)	0%[46.1 µM]	13µM*	-3	6%	-28%
COc1ccc(NC(=O)c2cc(C)on2)cc1	4%	-5%	-1	?	7.1µM*
Cc1csc(SCC(=O)Nc2sccc2C(N)=O)n1	6%	-10%	0	4%	6.3µM*
CN(C(=O)c1ccc2c(Cl)c3c(nc2c1)CCC3)c1ccccc1	1%	13%	-1	25%	6.3µM*
CCC(=O)N1CCn2c1nc1ccccc12	1%	2%	-1	2%	3%
Cc1cccc(C)c1OCCn1c(CCNC(=O)C2CCCCC2)nc2ccccc21	.	.	.	.	-34%
CCCCCn1c(=O)[nH]c2cc(C(=O)N3CCN(c4cccc(C)c4)C(C)C3)ccc2c1=O (stereo not given)	.	.	.	.	-27%
O=C(COC(=O)Cn1cnc2ccccc21)Nc1ccc2c(c1)C(=O)c1ccccc1C2=O	-2%[46.1 µM]	0%	1	?	8.9µM*
COc1ccc(N2C(=O)c3ccccc3NC2c2ccc(OC)c(COc3ccc(NC(C)=O)cc3)c2)cc1 (stereo not given)	.	.	.	.	77%
COC(=O)C(Cc1ccc(OC(=O)c2ccc(Cl)cc2)cc1)N1Cc2ccccc2C1=O (stereo not given)	2%	-2%	1	18%	13µM*
O=C(NCCc1ccccc1)c1cc(Sc2cccc(Cl)c2)nc2ccccc12	.	.	.	.	12%
COc1ccc(-n2c(=O)c3c(c4cc(OC)ccc4n3C)n(Cc3cc(C)ccc3C)c2=O)cc1	.	.	.	.	7%
CCOC(=O)Cn1c(=O)n(C2CCCCC2)c2nc(-c3ccc(CC)cc3)nc(C(N)=O)c21	.	.	.	.	3%
COc1cccc(Cc2nc3ccccc3nc2SCC(=O)NCCc2ccccc2)c1	.	.	.	.	-38%
O=[N+]([O-])c1ccccc1N/N=C\c1ccccc1Cl	4%	-2%	-1	8%	2.5µM*
C=CCn1c(C)c(/C=C/c2cc[n+](C)cc2)c2ccccc21	8%	-6%	122*	.	-49%
CCNc1oc(-c2cccc3ccccc23)nc1C#N	0%	-3%	-1	.	71%
OCCc1ccc(NCCc2cccs2)cc1	.	.	0	.	8.9µM*
COc1ccc(OCc2cc(C(=O)N(C)Cc3cnccn3)no2)c(Cl)c1	3%	-2%	-3	23%	8.9µM*
Cn1ccsc1=NC(=O)c1ccc(S(=O)(=O)C(F)F)cc1	0%	7%	0	17%	13µM*
Cc1cc(I)ccc1Nc1nc(NCCN2CCOCC2)nc(N2CCOCC2)n1	.	.	.	.	0%
SMILES	TCR activator	Mito fusion act	IL-2 act	p53 reactivator	BRCA1 expr act
Cn1c(-c2ccc(C=O)s2)nc2ccccc21	0%	0%	1	24%	11µM*
O=C(Nc1c(C(=O)N2CCN(c3ccc(F)cc3)CC2)oc2ccccc12)c1c(F)cccc1F	.	.	.	.	4%
COc1ccc(CNC(=O)CSc2ncc3c(n2)-c2ccc(Cl)cc2N(Cc2ccc(F)cc2)S3(=O)=O)cc1OC	.	.	.	.	13%
O=C(Cn1nnc2ccccc21)c1ccc(Br)cc1	-4%	3%	3	10%	?
O=C(O)c1ccccc1Nc1ccccc1	-5%	23µM*!	1	2%	-9%
Cc1[nH]n(-c2ccccc2)c(=O)c1/C=N/N(c1ccccc1)c1ccccc1	-1%	14%	-4	0%	0%
C[C@]1(C2CCCC2)Cc2cc(OCC(=O)O)c(Cl)c(Cl)c2C1=O	-2%	.	0	.	7%
Cc1ccc(OCCn2nnc3ccccc32)cc1C	-12%	1%	-3	26%	4.5µM*
COC(=O)c1c(NC(=O)CC2Nc3cc(C)c(C)cc3NC2=O)sc(C)c1C (stereo not given)	-2%[46.1 µM]	-4%	62*	5%	13%
CC(C)Cn1c(-c2cccs2)nc2ccccc21	-4%	-4%	0	-3%	1%
Cc1nn(-c2ccccc2)c(Cl)c1/C=N/NC(=O)c1ccc(CNc2ccccc2)o1	-1%[46.1 µM]	-14%	2	20%	0%

Screening data deposited in PubChem BioAssay by National Center for Advancing Translational Sciences (NCATS).
